Values joined by “and” are separate entries in the source; they are usually repeats but may differ in a detail not shown here. Equal entries are not always repeated. The campaign covered roughly 5,500 compounds. About 2,000 (36%) were called active. Another 18% or so got no clear call; they are omitted. No stated cut-off is given here; in the data, active means normalized growth mostly below about 0.91 (no sharp cut-off); inconclusive means no clear call, values can overlap the other calls; inactive means mostly above about 0.92. The list shows a part of the results.
Assay: chemical genetic growth profiling, strain panel (AID 1159580);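 further: tested at 20 µM; growth read once vehicle control cultures reached saturation at 30 °C; 1 = growth at the plate median or of vehicle wells; lower values mean less growth of the strain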
Settings: S. cerevisiae deletion strains, growth OD

Measured: normalized growth

C=CCc1ccccc1OCC(O)CNC(C)C (stereo not given)
inactive: locus YAL013W, strain DEP1, hits give low values 1 and 0.978 | locus YAL021C, strain ccr4, hits give low values 1 | locus YAL026C, strain drs2, hits give low values 1 | locus YAL030W, strain snc1, hits give low values 0.995 | locus YAL040C, strain CLN3, hits give low values 0.974 | locus YBL061C, strain skt5, hits give low values 1 | locus YBR009C, strain hhf1, hits give low values 0.971 | locus YBR021W, strain FUR4, hits give low values 0.998 | locus YBR023C, strain chs3, hits give low values 1 | locus YBR171W, strain sec66, hits give low values 0.99 | locus YBR229C, strain ROT2, hits give low values 1 | locus YBR231C, strain swc5, hits give low values 0.987 | locus YBR279W, strain paf1, hits give low values 1 | locus YCL011C, strain gbp2, hits give low values 0.998 | locus YCL016C, strain dcc1, hits give low values 0.993 | locus YCL029C, strain bik1, hits give low values 1.02 | locus YCL061C, strain MRC1 (second series), hits give low values 1 | locus YCL061C, strain MRC1, hits give low values 0.999 | locus YCL069W, strain vba3, hits give low values 0.994 | locus YCR088W, strain abp1, hits give low values 0.992 | locus YDL005C, strain med2, hits give low values 0.995 | locus YDL035C, strain GPR1, hits give low values 0.991 | locus YDL040C, strain nat1, hits give low values 0.995 | locus YDL074C, strain BRE1, hits give low values 1.01 | locus YDL101C, strain DUN1, hits give low values 1.01 | locus YDL134C, strain PPH21, hits give low values 1.01 | locus YDL185W, strain tfp1, hits give low values 1 | locus YDL192W, strain arf1, hits give low values 1.02 | locus YDR001C, strain nth1, hits give low values 1 | locus YDR069C, strain doa4, hits give low values 0.979 | locus YDR101C, strain arx1, hits give low values 1.01 | locus YDR137W, strain rgp1, hits give low values 0.998 | locus YDR150W, strain NUM1, hits give low values 1 and 1.02 | locus YDR159W, strain sac3, hits give low values 0.993 | locus YDR162C, strain NBP2, hits give low values 1 | locus YDR195W, strain ref2 0.913 | locus YDR297W, strain sur2, hits give low values 1 | locus YDR318W, strain mcm21, hits give low values 1.01 | locus YDR334W, strain swr1, hits give low values 0.997 | locus YDR335W, strain msn5, hits give low values 1 | locus YDR363W, strain ESC2, hits give low values 0.973 | locus YDR388W, hits give low values 1 | locus YDR392W, strain spt3, hits give low values 0.86 | locus YDR502C, strain sam2, hits give low values 1.01 | locus YEL003W, strain gim4, hits give low values 0.992 | locus YEL037C, strain rad23, hits give low values 0.997 | locus YEL061C, strain CIN8 (second series), hits give low values 1 | locus YEL061C, strain CIN8, hits give low values 1 | locus YER002W, strain NOP16, hits give low values 0.975 | locus YER015W, strain faa2, hits give low values 0.995 | locus YER016W, strain bim1, hits give low values 0.985 | locus YER110C, hits give low values 1.02 | locus YER111C, strain swi4, hits give low values 0.986 | locus YER155C, strain BEM2 (second series), hits give low values 0.968 | locus YER155C, strain BEM2, hits give low values 0.999 | locus YER167W, strain BCK2, hits give low values 1 | locus YFR010W, strain ubp6, hits give low values 1 | locus YGL078C, strain dbp3, hits give low values 1.01 | locus YGL086W, strain mad1, hits give low values 1 | locus YGL167C, strain pmr1, hits give low values 0.998 | locus YGL173C, strain kem1, hits give low values 0.997 | locus YGL227W, strain vid30, hits give low values 0.987 | locus YGL240W, strain doc1, hits give low values 0.983 | locus YGL248W, strain PDE1, hits give low values 0.998 | locus YGL253W, strain hxk2, hits give low values 1 | locus YGR078C, strain PAC10, hits give low values 1.01 | locus YGR135W, strain pre9, hits give low values 1.02 | locus YGR229C, strain SMI1, hits give low values 0.974 | locus YGR252W, strain gcn5, hits give low values 0.98 | locus YHR013C, strain ard1, hits give low values 0.943 | locus YHR027C, strain rpn1, hits give low values 1 | locus YHR030C, strain SLT2, hits give low values 1 and 0.989 | locus YHR079C, strain IRE1 (second series), hits give low values 1.01 | locus YHR079C, strain IRE1, hits give low values 0.972 | locus YHR094C, strain hxt1, hits give low values 1 | locus YHR129C, strain ARP1, hits give low values 1.01 | locus YHR142W, strain chs7, hits give low values 1.01 | locus YHR200W, strain rpn10, hits give low values 1 | locus YIL066C, strain RNR3, hits give low values 1.01 | locus YIL073C, strain SPO22, hits give low values 1.06 | locus YIL125W, strain kgd1, hits give low values 1.01 | locus YIR030C, strain dcg1, hits give low values 1.02 | locus YJL092W, strain hpr5, hits give low values 1 | locus YJL095W, strain BCK1 (second series), hits give low values 0.995 | locus YJL095W, strain BCK1, hits give low values 1.02 and 0.978 | locus YJL115W, strain asf1, hits give low values 1 | locus YJL129C, strain trk1, hits give low values 0.998 | locus YJL134W, strain LCB3, hits give low values 0.997 | locus YJL154C, strain vps35, hits give low values 0.99 | locus YJL164C, strain tpk1, hits give low values 1.01 | locus YJL166W, strain qcr8, hits give low values 1 | locus YJL168C, strain set2, hits give low values 1.01 | locus YJL187C, strain SWE1 (second series), hits give low values 1.02 | locus YJL187C, strain SWE1, hits give low values 1.01 | locus YJR043C, strain POL32, hits give low values 1

Reference: PubChem BioAssay AID1159580 (chemical genetic matrix, 2015)
